Article PMC8384837, “Expanding the binding specificity for RNA recognition by a PUF domain”
Residue numbers refer to the chain shown, from its start.

What was measured:
Test in all cases: yeast three-hybrid, YBZ-1, SC-Leu-His + 0.5 mM 3-AT, 4 days
Conditions in all cases: tags: N-Gal4 AD-HA kept; label: inside an RPR1-promoter hybrid RNA with tandem MS2 sites; ssRNA
PUM1 PUF domain R5-KFA = PUM1 PUF domain R5-KFA (Homo sapiens, UniProt Q14671 828-1176, C1007K;R1008F;Q1011A)
How it was run: (§1)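 A centromeric plasmid in strain YBZ-1 co-expressed Pumilio-1 PUF domain libraries, randomized at the three base-contacting residues of each repeat, with matching RNA elements; the strain carries a LexA–MS2 coat fusion and a HIS3 reporter. After four days on SC-Leu (input) or SC-Leu-His + 0.5 mM 3-AT (selection), the repeat regions were PCR-amplified and Illumina-sequenced. The interaction score is the log change in variant frequency from input to selection, using log2 and a pseudocount of 1 where absent.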

PUM1 PUF domain R6-CYR = target: T1, PUM1 PUF domain R6-CYR (Homo sapiens, UniProt Q14671 828-1176, N1043C;Q1047R)
T1 sequence: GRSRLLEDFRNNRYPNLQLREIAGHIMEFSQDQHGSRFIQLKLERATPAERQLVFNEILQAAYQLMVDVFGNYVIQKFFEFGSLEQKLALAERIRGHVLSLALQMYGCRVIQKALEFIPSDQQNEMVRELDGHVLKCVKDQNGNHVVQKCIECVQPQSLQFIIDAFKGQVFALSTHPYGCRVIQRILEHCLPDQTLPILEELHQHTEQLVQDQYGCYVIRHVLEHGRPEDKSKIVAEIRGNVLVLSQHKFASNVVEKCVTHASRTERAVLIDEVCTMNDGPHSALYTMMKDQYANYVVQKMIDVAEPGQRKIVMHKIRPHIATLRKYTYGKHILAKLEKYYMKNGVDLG
How it was run: as §1

PUM1 PUF domain R8-YWR = PUM1 PUF domain R8-YWR (Homo sapiens, UniProt Q14671 828-1176, N1122Y;Y1123W;Q1126R)
How it was run: as §1

PUM1 PUF domain R6-RFR = target: T2, PUM1 PUF domain R6-RFR (Homo sapiens, UniProt Q14671 828-1176, N1043R;Y1044F;Q1047R)
T2 sequence: T1 sequence with C216R, Y217F
How it was run: as §1

PUM1 PUF domain R8-TYR = PUM1 PUF domain R8-TYR (Homo sapiens, UniProt Q14671 828-1176, N1122T;Q1126R)
How it was run: as §1

PUM1 PUF domain R8-TFK = PUM1 PUF domain R8-TFK (Homo sapiens, UniProt Q14671 828-1176, N1122T;Y1123F;Q1126K)
How it was run: as §1

PUM1 PUF domain R3-RAY = PUM1 PUF domain R3-RAY (Homo sapiens, UniProt Q14671 828-1176, C935R;R936A;Q939Y)
How it was run: as §1

PUM1 PUF domain R1-GQK = PUM1 PUF domain R1-GQK (Homo sapiens, UniProt Q14671 828-1176, S863G;R864Q;Q867K)
How it was run: as §1

PUM1 PUF domain R1-KYS = PUM1 PUF domain R1-KYS (Homo sapiens, UniProt Q14671 828-1176, S863K;R864Y;Q867S)
How it was run: as §1

PUM1 PUF domain R1-RGM = PUM1 PUF domain R1-RGM (Homo sapiens, UniProt Q14671 828-1176, S863R;R864G;Q867M)
How it was run: as §1

PUM1 PUF domain R5-KFA, sequence (Q14671 828-1176 C1007K/R1008F/Q1011A): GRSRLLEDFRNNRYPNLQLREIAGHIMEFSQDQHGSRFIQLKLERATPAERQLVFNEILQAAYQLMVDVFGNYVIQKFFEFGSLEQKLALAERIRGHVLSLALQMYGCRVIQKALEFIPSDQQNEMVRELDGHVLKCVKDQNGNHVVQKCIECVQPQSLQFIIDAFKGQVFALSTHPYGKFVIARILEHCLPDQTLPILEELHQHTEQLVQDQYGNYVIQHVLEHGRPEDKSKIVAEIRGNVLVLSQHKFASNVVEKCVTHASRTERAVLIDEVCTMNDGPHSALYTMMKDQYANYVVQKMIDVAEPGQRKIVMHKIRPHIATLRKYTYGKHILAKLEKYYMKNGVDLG

GGCUAGAACUAGUGGAUCCCCCGGCGCCCGGCGGCUCGAGCCCGGGUAAGUGUAAAUAGUCUGCAUGCCGCCGGGCGCCAUGCCUGCAGGUCGACUCUAGAAAACAUG
binding signal (PUM1 PUF domain R5-KFA): 4.26 log2 enrichment (interaction score)
binding signal (PUM1 PUF domain R6-CYR): 5.11 log2 enrichment (interaction score)
binding signal (PUM1 PUF domain R8-YWR): 4.66 log2 enrichment (interaction score)
binding signal (PUM1 PUF domain R6-RFR): 3.75 log2 enrichment (interaction score)
binding signal (PUM1 PUF domain R8-TYR): 4.56 log2 enrichment (interaction score)
binding signal (PUM1 PUF domain R8-TFK): 2.11 log2 enrichment (interaction score)

GGCUAGAACUAGUGGAUCCCCCGGCGCCCGGCGGCUCGAGCCCGGGUAAGUGUAAUUAGUCUGCAUGCCGCCGGGCGCCAUGCCUGCAGGUCGACUCUAGAAAACAUG
binding signal (PUM1 PUF domain R3-RAY): 3.92 log2 enrichment (interaction score)

GGCUAGAACUAGUGGAUCCCCCGGCGCCCGGCGGCUCGAGCCCGGGUAAGUGUCAAUAGUCUGCAUGCCGCCGGGCGCCAUGCCUGCAGGUCGACUCUAGAAAACAUG
binding signal (PUM1 PUF domain R5-KFA): 4.46 log2 enrichment (interaction score)

GGCUAGAACUAGUGGAUCCCCCGGCGCCCGGCGGCUCGAGCCCGGGUAAGUGUAAAUCGUCUGCAUGCCGCCGGGCGCCAUGCCUGCAGGUCGACUCUAGAAAACAUG
binding signal (PUM1 PUF domain R1-GQK): 3.53 log2 enrichment (interaction score)
binding signal (PUM1 PUF domain R1-KYS): 5.18 log2 enrichment (interaction score)
binding signal (PUM1 PUF domain R1-RGM): 0.98 log2 enrichment (interaction score)

GGCUAGAACUAGUGGAUCCCCCGGCGCCCGGCGGCUCGAGCCCGGGUAAGUGUAAAUUGUCUGCAUGCCGCCGGGCGCCAUGCCUGCAGGUCGACUCUAGAAAACAUG
binding signal (PUM1 PUF domain R1-RGM): 2.74 log2 enrichment (interaction score)

GGCUAGAACUAGUGGAUCCCCCGGCGCCCGGCGGCUCGAGCCCGGGUAAGUGUUAAUAGUCUGCAUGCCGCCGGGCGCCAUGCCUGCAGGUCGACUCUAGAAAACAUG
binding signal (PUM1 PUF domain R5-KFA): 4.8 log2 enrichment (interaction score)

GGCUAGAACUAGUGGAUCCCCCGGCGCCCGGCGGCUCGAGCCCGGGUAAGUGCAAAUAGUCUGCAUGCCGCCGGGCGCCAUGCCUGCAGGUCGACUCUAGAAAACAUG
binding signal (PUM1 PUF domain R6-CYR): 5.44 log2 enrichment (interaction score)

GGCUAGAACUAGUGGAUCCCCCGGCGCCCGGCGGCUCGAGCCCGGGUAAGUGAAAAUAGUCUGCAUGCCGCCGGGCGCCAUGCCUGCAGGUCGACUCUAGAAAACAUG
binding signal (PUM1 PUF domain R6-RFR): 1.66 log2 enrichment (interaction score)

GGCUAGAACUAGUGGAUCCCCCGGCGCCCGGCGGCUCGAGCCCGGGUAAGCGUAAAUAGUCUGCAUGCCGCCGGGCGCCAUGCCUGCAGGUCGACUCUAGAAAACAUG
binding signal (PUM1 PUF domain R8-YWR): 4.53 log2 enrichment (interaction score)
binding signal (PUM1 PUF domain R8-TYR): 5.46 log2 enrichment (interaction score)
binding signal (PUM1 PUF domain R8-TFK): 5.88 log2 enrichment (interaction score)
